Measured values published in PubChem BioAssay AID686979 (National Center for Advancing Translational Sciences (NCATS), 2013).
Among all 420,000 compounds or so, about 50,000 (12%) were called active. Roughly 26% stayed inconclusive and do not appear here. The full list was thinned out, with actives kept by preference. A number with no mark means an inactive call. The call rests on the fitted dose curve; in most records, active means well fitted inhibition curve with a large enough effect; inconclusive means small, poorly fitted or top-dose-only effect; inactive means flat fitted curve, though single readings scatter.
On the % scale 0 is the no-effect control and ±100 the full control effect; potency means the concentration at half of the fitted maximal effect.

Assay: qHTS for Inhibitors of human tyrosyl-DNA phosphodiesterase 1 (TDP1): qHTS in cells in presence of CPT; further: nearly all actives have a fitted effect of over 55% in size
Conditions: chicken DT40 Tdp1-/-;hTDP1 cells + 20 nM CPT, ATP luminescence, 48 h; series mostly up to 46.2 µM; activity change, negative = growth inhibition: at the top concentration
Outline: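 Chicken DT40 Tdp1-/- cells complemented with human TDP1, 400 cells/well, exposed to compounds plus 20 nM camptothecin for at least 48 h at 37 C; viability read as ATP content by CellTiter-Glo luminescence.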
For `COCCn1c(C)cc(C(=O)CSc2nc3ccccc3c(=O)n2C(C)COC)c1C` (centres undefined), the Potency was 20.6 µM (active).
In the case of `CC(NC(=O)COc1ccc(-c2ccccc2)cc1)C1CCCO1` (centres undefined), the Potency is reported as 20.6 µM (active).
For `COC(=O)C1[C@H]2SC(C)(C)C(C(=O)OC)N2C(=O)N1Cc1nc2ccccc2s1` (some centres undefined), the “activity change, negative = growth inhibition” value was -1.96%.
For `COC(=O)c1c(-c2ccsc2)oc2ccc(-c3cc(OC)c(OC)c(OC)c3)cc12`, the Potency was 18.4 µM (active).
For `CC(C)Sc1ncnc2c1cnn2-c1ccccc1`, the “activity change, negative = growth inhibition” value was -7.47%.
For `O=[N+]([O-])c1ccc(N2CCN(c3ccc(F)cc3)CC2)cn1`, the “activity change, negative = growth inhibition” value was -1.17%.
For `O=C(COC(=O)COc1cccc(F)c1)NCC1CCCCC1`, the “activity change, negative = growth inhibition” value was -5.73%.
For `CCN(Cc1ccncc1)C(=S)Nc1ccccc1C`, the “activity change, negative = growth inhibition” value was -14.5%.
With `CCCCNC(=O)CCn1nc(-c2ccc(Cl)cc2)ccc1=O` the “activity change, negative = growth inhibition” value was 23.4%.
With `O=C(CSc1ccccc1)Nc1cccc(S(=O)(=O)N2CCOCC2)c1` the “activity change, negative = growth inhibition” value was -26.4%.
In the case of `C/C(=N\NC(=O)c1ccc(CSc2nc(C)cc(C)n2)cc1)C1CCCCC1`, the “activity change, negative = growth inhibition” value is reported as -9.14%.
For `COc1cc2c(cc1OC)C(COc1ccc(F)cc1)N(C(=O)c1ccccc1F)CC2` (centres undefined), the Potency was 18.4 µM (active).
In the case of `CC(CC(=O)N1CCN(S(=O)(=O)c2ccccc2)CC1)n1cncn1` (centres undefined), the “activity change, negative = growth inhibition” value is reported as -13.1%.
In the case of `COc1ccc(C2CC(c3ccccc3)Nc3ncnn32)cc1` (centres undefined), the “activity change, negative = growth inhibition” value is reported as -21.6%.
For `COc1cccc2cc(C(N)=O)/c(=N\NC(=O)c3ccccc3)oc12`, the “activity change, negative = growth inhibition” value was -11%.
In the case of `C/C=C/C(=O)OCc1csc(CC(=O)Nc2ccccc2C)n1`, the “activity change, negative = growth inhibition” value is reported as -11.6%.
For `Cc1ccc(-c2nc(Cn3c(=O)cc(-c4ccccc4)c4c(C)nn(C)c43)c(C)o2)cc1`, the “activity change, negative = growth inhibition” value was -16.3%.
In the case of `Cc1ccc(-n2c(-c3ccc(Cl)cc3)n[nH]c2=S)cc1`, the “activity change, negative = growth inhibition” value is reported as -2.68%.
With `Cc1ccc(C)c(NC(=O)CCC(=O)N/N=C2/CC(=O)CC(C)(C)C2)c1` the “activity change, negative = growth inhibition” value was -5.64%.
With `CCS(=O)(=O)N1CCC(n2c(C)nc3cccnc32)CC1` the “activity change, negative = growth inhibition” value was 7.09%.
In the case of `O=C1CC(c2cccc(Cl)c2)CC(O)=C1C=Nc1ccccc1` (centres undefined), the “activity change, negative = growth inhibition” value is reported as -29.9%.
For `Cc1cccc(OCC(=O)Nc2ccc(C(=O)O)cc2NC(=O)COc2cccc(C)c2)c1`, the “activity change, negative = growth inhibition” value was -8.69%.
In the case of `Cc1ccc(NC(=O)C(C)Sc2nnc(C3CC3)n2C2CC2)cc1S(=O)(=O)N1CCOCC1` (centres undefined), the “activity change, negative = growth inhibition” value is reported as -20.8%.
In the case of `O=C1c2ccccc2S(=O)(=O)c2cc(N3CCN(c4ccccn4)CC3)ccc21`, the “activity change, negative = growth inhibition” value is reported as -14.1%.
With `Cc1occc(=O)c1OCc1ccc(F)cc1` the “activity change, negative = growth inhibition” value was 13.4%.
With `O=C(CC1C(=O)N(c2ccccc2)C(=O)N1CCc1cccs1)Nc1ccc(F)cc1` (centres undefined) the “activity change, negative = growth inhibition” value was -4.18%.
For `Cc1ccc(OC(=O)CCC(=O)Nc2ccc(Br)cc2)cc1`, the “activity change, negative = growth inhibition” value was 3.44%.
For `O=C(CSc1ccccc1)Nc1cc(Cl)ccc1Oc1ccccc1`, the “activity change, negative = growth inhibition” value was -9.91%.
With `COCCNc1cc(NCCOC)c([N+](=O)[O-])cc1[N+](=O)[O-]` the “activity change, negative = growth inhibition” value was 11.4%.
In the case of `CC(=O)c1c(C)[nH]c(C(=O)OCC(=O)Nc2c(C)cccc2C)c1C`, the Potency is reported as 20.6 µM (active).
In the case of `CC(C)(C)OC(=O)C1=C(CO)CS[C@@H]2[C@H](NC(=O)Cc3ccccc3)C(=O)N12`, the “activity change, negative = growth inhibition” value is reported as 4.65%.
For `CCN1CC(CN(C)Cc2nc(-c3ccc(Cl)cc3)no2)CC1=O` (centres undefined), the Potency was 16.4 µM (active).
For `CCOC(=O)C1CCCN(C(=O)Cn2ncc3c(C)n(Cc4ccc(F)cc4)c(C)c3c2=O)C1` (centres undefined), the Potency was 14.6 µM (active).
For `CCN(CC)c1ccc(NC(=O)CN2CCN(CC(=O)Nc3ccc(Cl)cc3)CC2)cc1`, the Potency was 23.1 µM (active).
For `COc1ccc2[nH]c3c(c2c1)CCN1C(=O)C(CC(=O)NCCc2ccccn2)C[C@H](C(=O)N2CCOCC2)[C@@]31C` (some centres undefined), the “activity change, negative = growth inhibition” value was -0.962%.
For `N/C(=N\OC(=O)CCCC(=O)O)c1ncc(C(F)(F)F)cc1Cl`, the “activity change, negative = growth inhibition” value was -7.67%.
For `CNC(=O)Nc1cc(C(C)(C)C)no1`, the Potency was 16.4 µM (active).
In the case of `COc1ccc(NC(=O)c2cc(-c3cc(OC)c(OC)c(OC)c3)nc3ccccc23)c(OC)c1`, the Potency is reported as 13 µM (active).
With `CCOc1ccc(NS(=O)(=O)c2ccc(C(=O)NCC3CCCO3)cc2)cc1` (centres undefined) the “activity change, negative = growth inhibition” value was -27.2%.
With `Cc1ccc(CN2CCN(/N=C/c3ccco3)CC2)c(C)c1` the “activity change, negative = growth inhibition” value was -24%.
In the case of `CC(C)(C)NC(=O)Cn1c(SCC(=O)Nc2nccs2)nc2ccccc21`, the “activity change, negative = growth inhibition” value is reported as -11.2%.
In the case of `O=C(c1cc(S(=O)(=O)N2CCOCC2)ccc1Cl)N1CCOCC1`, the “activity change, negative = growth inhibition” value is reported as 11%.
In the case of `CSC1=NCCN1C(=O)Cc1cccc2ccccc12`, the “activity change, negative = growth inhibition” value is reported as -4.3%.
For `COC(=O)C[C@H]1C=C[C@H](NC(=O)c2ccc(F)cc2)[C@@H](CO)O1`, the “activity change, negative = growth inhibition” value was -3.56%.
In the case of `COc1ccccc1NS(=O)(=O)c1ccc(C)c(C(=O)NNC(=O)c2csc(N3CCOCC3)n2)c1`, the “activity change, negative = growth inhibition” value is reported as 0.108%.
For `COc1cc(OC)cc(C(=O)Nc2ccc(S(=O)(=O)Nc3cc(C)on3)cc2)c1`, the “activity change, negative = growth inhibition” value was -1.33%.
For `CCOc1cccc(/C=N/NC(=S)NCCN2CCOCC2)c1O`, the Potency was 4.11 µM (active).
With `O=C(Nc1ccc(Br)cn1)c1ccc([N+](=O)[O-])cc1Cl` the “activity change, negative = growth inhibition” value was -29.8%.
In the case of `CC(=O)Nc1ccc(OCC(O)CN2CCN(c3ccccc3Cl)CC2)cc1` (centres undefined), the “activity change, negative = growth inhibition” value is reported as -10.6%.
